Chlamy TAG: increases triacylglycerol in Chlamydomonas reinhardtii; actives 0.84% (n = 44,000); Chlamydomonas reinhardtii TAG, Nile Red fluorescence, 72 h; calls only at 10 µM (by protocol); call rule not given here;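 also: hits raise Nile Red signal meaning more stored TAG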
Active calls of the source: *; i = inactive; + = active, no number. The sample as a whole holds a higher share of hits than the screen did.

SMILES	Chlamy TAG
OC(COCCC12CC3CC(CC(C3)C1)C2)CN1CCOCC1 (stereo not given)	i
O=C(CC1CCCCC1)Nc1ccccn1	i
c1ccc(N2CCN(Cc3ccco3)CC2)cc1	i
Cc1cc(C)c2nc(NC(=O)c3cccc([N+](=O)[O-])c3)sc2c1	i
CN1CCN(CCCOc2ccc(C(C)(C)c3ccccc3)cc2)CC1	i
CCN1CCN(C(=O)c2ccc(C(C)(C)C)cc2)CC1	+
COc1ccc(C(=O)NCCN2CCOCC2)cc1[N+](=O)[O-]	+
O=C(Nc1cccc(F)c1)Nc1ccc(Cl)c(Cl)c1	i
COc1cccc(N2CCN(CC3CC4C=CC3C4)CC2)c1 (stereo not given)	+
COc1ccc([N+](=O)[O-])cc1NS(=O)(=O)c1ccc(NC(C)=O)cc1	i
COc1cccc(C(=O)N2CCN(S(=O)(=O)c3ccc([N+](=O)[O-])cc3)CC2)c1	i
Cc1cccc(NC(=O)CSc2nnc(-c3ccccc3)n2-c2ccccc2)c1C	i
OC(Cc1ccccc1)c1ccccc1 (stereo not given)	i
O=C(c1ccc(CN2CCOCC2)cc1)N1CCN(c2ccc(F)cc2)CC1	i
CCC(C)c1ccc(OCCN2CCCC2)cc1 (stereo not given)	+
COc1ccc(C(=O)Nc2sc3c(c2C(N)=O)CCC(C)C3)c(OC)c1 (stereo not given)	+
CC(=O)N1CCc2c([nH]c3ccccc23)C1c1ccc2c(c1)OCO2 (stereo not given)	i
CCC(C)c1ccc(OCCCCN2CCN(C)CC2)cc1 (stereo not given)	i
O=[N+]([O-])c1ccccc1CN1CCCC1	i
CC(C)(C)c1ccc(OCC(O)CN2CCN(CCO)CC2)cc1 (stereo not given)	+
C1=CC2CC1CC2CN1CCN(c2ccccc2)CC1 (stereo not given)	+
Cc1cccc(/C(N)=N\OC(=O)Oc2ccccc2)c1	i
O=C(Nc1ccc2nsnc2c1)N1CCCC1	i
COc1cc(SC)ccc1C(=O)Nc1cccc(C(C)=O)c1	i
CC(C)c1ccc(C(=O)c2ccccc2C(=O)O)cc1	i
SMILES	Chlamy TAG
COc1ccccc1NC(=O)Nc1nnc(-c2cccc(F)c2)s1	i
O=C(C1=C(O)C(=O)N(Cc2cccnc2)C1c1ccncc1)c1cccs1 (stereo not given)	i
OC(COc1ccc(Br)cc1)CN1CCCCCC1 (stereo not given)	+
CC1(C)Cc2nc3nc[nH]c(=O)c3cc2CO1	i
Cc1cc(C)c(S(=O)(=O)N2CCN(c3ccccc3)CC2)cc1Br	i
CC(O)c1ccc(C(C)O)cc1 (stereo not given)	i
CCOc1ccc(NC(=O)Nc2ccc(Cl)cc2)cc1	i
COc1ccc(/C(C#N)=C/c2cccc(O)c2)cc1OC	i
CC(C)NCC(=O)NC12CC3CC(CC(C3)C1)C2	+
COc1cc(C(=O)Nc2ccc(S(=O)(=O)NC(C)=O)cc2)cc(OC)c1OC	i
O=S(=O)(c1ccc(F)cc1)N1CCN(C2CCCC2)CC1	i
COc1cccc(NC(=O)CC(C)c2ccccc2)c1 (stereo not given)	i
OC(CNCCc1ccccc1)c1ccccc1 (stereo not given)	+
CN(CC(=O)Nc1ccccc1F)S(=O)(=O)c1ccc(Br)cc1	i
Cc1onc(-c2ccccc2Cl)c1C(=O)NCCCCc1ccccc1	i
C=C(C)CSc1nnc2n(-c3ccc(OC)cc3)c(=O)c3c4c(sc3n12)COC(C)(C)C4	i
O=[N+]([O-])c1ccccc1CN1CCC(N2CCCCC2)CC1	i
CC1CCCN(CCCOc2ccc([N+](=O)[O-])cc2)C1 (stereo not given)	i
CCc1cccc(OCCOCCN2CCOCC2)c1	i
O=c1c2ccccc2nc(/C=C/c2ccc([N+](=O)[O-])cc2)n1CCO	i
Cc1ccc(C(=O)Nc2c(C(=O)N3CCCCCC3)cnn2-c2ccccc2)cc1	i
CCOc1ccc(OCCOCCN2CCOCC2)cc1	i
CS(=O)(=O)N(CC(=O)NC1CCCCC1)c1ccc(Cl)c(Cl)c1	i
CCS(=O)(=O)N1CCN(C2CCCCCCC2)CC1	+
COc1ccc(Br)cc1C(=O)Nc1cccc(F)c1	i
SMILES	Chlamy TAG
C/C=C(\C)CN1CCN(c2cc(C)ccc2C)CC1	i
C=C(C)CN(CC)C(=O)C1CCN(Cc2ccc(Cl)cc2)CC1	+
CC1(C)CC(=O)C=C(NCCN2CCOCC2)C1	i
C=CCn1c(SCC(=O)O)nnc1-c1ccc(OC)cc1	i
Fc1ccc(C2=CSC3=NCCN23)cc1	i
COc1ccc(C(=O)N2CCCN(C(=O)c3ccc(OC)cc3)CC2)cc1	i
Cc1cccc(C(C)(C)C)c1OCCOCCn1ccnc1	i
COc1cc2c(cc1OC)CN(Cc1cccc(F)c1)CC2	i
Cc1cc(C=O)c(C)n1-c1ccc(Br)cc1F	+
CCSc1nc2ccc(O)cc2[nH]1	i
O=C(C(=C(O)c1ccccc1)c1nc2ccccc2[nH]1)c1ccccc1	i
CCOc1ccc(C(=O)NCCCN(C)C)cc1	i

Compound activity deposited in PubChem by DiRusso Lab, Biochemistry Department, University of Nebraska.
